PubChem BioAssay
Calls of active or inactive are those of the source. Rule as the data show it, unless noted: active = nuclear beta-catenin stimulation mostly above about 4.2% (no sharp cut-off); inactive = mostly below about 10%.

Legend:
[1] = Wnt pathway potentiators raising nuclear beta-catenin – imaging, WNT3A-conditioned medium, mouse C2C12, NPC library, primary screen (AID 1117326); settings: stronger effect = higher value; also: reference of the scale not given here
[2] = stimulators of insulin release from INS-1E, primary screen, cell-based, 5 mM glucose, NPC library (AID 1117329;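 active = compound raises insulin release from rat beta cells at 5 mM glucose, no numeric limit stated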; also: reference of the scale not given here); settings: rat INS-1E insulin secretion, at 10 µM, stronger effect = higher value
[3] = growth inhibition of GSK3B-pretreated HCT116 cells – cell-based, CellTiter-Glo, 0.2 to 20 µM (AID 1117336;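 active = compounds lowering colon cancer cell viability after pretreatment blocking the GSK3B kinase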); settings: HCT116 viability after GSK3B inhibitor, at 20 µM, stronger effect = higher value
[4] = inhibition of endothelial tube formation, primary screen, imaging, VEGF stimulated, CD31 staining, tube area, NPC library (AID 1117340;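 active = compound that reduces growth-factor-driven endothelial tube area in a mixed cell culture, no cutoff stated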); settings: VEGF-stimulated ADSC/ECFC co-culture, at 10 µM, stronger effect = higher value
[5] = GLP1 release stimulators, primary, NCI-H716, NPC library (AID 1117341;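 active = compound raises GLP1 secretion from the human gut endocrine cells, with no numeric limit stated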; also: reference of the scale not given here); settings: NCI-H716 cells, at 10 µM, stronger effect = higher value
[6] = HCT116 colon cancer cell growth inhibition, primary screen, CellTiter-Glo luminescence, NPC library (AID 1117342;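 active = compounds that lower survival of HCT116 colon cancer cells in the luminescence readout, no numeric limit stated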); settings: at 20 µM (top of the series)
[7] = reduced SW480 viability measured with CellTiter-Glo, NPC library, primary (AID 1117343;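 active = compounds that lower viability of the colon cancer cells in the luminescence readout, with no numeric limit stated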); settings: CellTiter-Glo luminescence; at 20 µM (top of the series)
[8] = NPC library primary testing for decreased DLD-1 cell viability via CellTiter-Glo (AID 1117346;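 active = compounds that lower survival of DLD-1 colon cancer cells in the luminescence readout, no cutoff given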); settings: DLD-1 viability, CellTiter-Glo luminescence; at 20 µM (top of the series)
[9] = viability loss with induced miR-34 in A549 – imaging, A549 dox-inducible miR-34, nuclei and caspase counts, primary screen (AID 1347080;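 active = compounds whose cell count with miR-34 switched on is under 0.7 times the count with it off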); settings: A549 miR-34 inducible, Hoechst nuclei count, 48 h
[10] = target: NAD(+) hydrolase SARM1 (Homo sapiens) (UniProt Q6SZW1); assay: blocking NAD cleavage by SARM1 SAM-TIR – cell lysate, NAD-Glo luminescence (AID 1508614;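 active = compound whose remaining NAD level is above about 45 nM, limit read from the data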;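 also: higher remaining NAD means stronger inhibition of SARM1 NADase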); settings: SAM-TIR HEK293T lysate NADase, at 1 µM, stronger effect = higher value
NAD(+) hydrolase SARM1 (Homo sapiens), sequence (Q6SZW1 whole entry, looked up): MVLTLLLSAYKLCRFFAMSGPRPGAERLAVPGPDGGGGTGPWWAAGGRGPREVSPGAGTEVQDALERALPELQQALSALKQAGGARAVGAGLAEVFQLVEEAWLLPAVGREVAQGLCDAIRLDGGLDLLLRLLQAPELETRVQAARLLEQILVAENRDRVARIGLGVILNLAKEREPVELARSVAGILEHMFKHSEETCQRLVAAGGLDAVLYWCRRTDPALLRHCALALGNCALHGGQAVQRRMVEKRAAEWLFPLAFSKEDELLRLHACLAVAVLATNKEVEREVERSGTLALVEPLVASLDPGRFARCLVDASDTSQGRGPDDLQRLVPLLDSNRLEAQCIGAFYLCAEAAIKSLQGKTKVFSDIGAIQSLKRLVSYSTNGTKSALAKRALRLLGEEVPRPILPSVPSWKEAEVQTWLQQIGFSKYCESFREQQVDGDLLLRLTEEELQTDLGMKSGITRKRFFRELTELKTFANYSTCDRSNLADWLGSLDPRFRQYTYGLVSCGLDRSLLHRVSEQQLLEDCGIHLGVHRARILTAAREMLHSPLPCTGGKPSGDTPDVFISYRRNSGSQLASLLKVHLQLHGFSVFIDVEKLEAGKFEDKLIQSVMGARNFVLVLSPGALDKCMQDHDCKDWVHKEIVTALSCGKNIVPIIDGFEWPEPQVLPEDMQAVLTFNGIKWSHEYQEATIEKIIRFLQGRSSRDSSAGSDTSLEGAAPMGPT

[11] = compounds altering viability of human ES cells (AID 493140; call rule not given here;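 also: cells exposed to compounds for four days before counting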); settings: human embryonic stem cell survival screen; stronger effect = higher value
[12] = P. berghei load reduction in hepatocytes – cell-based, HepG2, luciferase luminescence, HepG2 viability, primary screen (AID 624349; in the data active = parasite load remaining mostly below about 12%, no sharp cut-off; inactive = mostly above about 10%;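 also: 100% = mean of DMSO negative control wells on the same plate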); settings: P. berghei liver stage in HepG2, luciferase luminescence, concentration not given here; parasite load remaining: stronger effect = lower value; viability: measured here: HepG2 viability without parasites
[13] = MELAS cybrid and Rieske KO viability enhancers – cell-based, MELAS cybrids, Rieske KO mouse fibroblasts, CellTiter-Glo, primary screen (AID 1508586;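 active = mean z-score across replicates of 1.96 or higher in either the MELAS or the Rieske mutant cell line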;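 also: z relative to plate mean and SD of compound and empty wells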); settings: low glucose
[14] = measured here: relative caspase fold change +Dox/-Dox
[15] = measured here: total cells with miR-34 induction, stronger effect = lower value
[16] = measured here: total cells without miR-34 induction
[17] = stronger effect = lower value, cell number ratio, induced over uninduced

| SMILES | nuclear beta-catenin stimulation ([1]; at 10 µM) | nuclear beta-catenin stimulation ([1]; stimulation, at 2 µM) [%] | insulin secretion stimulation [2] | viability decrease [3] | tube area decrease [4] | GLP1 secretion stimulation [5] | inhibition of viability [6] | viability decrease (inhibition) [7] | viability decrease (inhibition) [8] | fold change ([9]; stronger effect = lower value) | fold change [9, 14] | cell count [9, 15] | cell count [9, 16] | remaining NAD [10] | survival [11] | parasite load remaining [12] | viability [12] [%] | fold change [9, 17] | z-score ([13]; MELAS cybrid survival, CellTiter-Glo 48 h, stronger effect = higher value) | z-score ([13]; Rieske KO mouse fibroblast survival, CellTiter-Glo 72 h) |
| --- | --- | --- | --- | --- | --- | --- | --- | --- | --- | --- | --- | --- | --- | --- | --- | --- | --- | --- | --- | --- |
| NCc1cccnc1 | 0.8% (inactive) | 1.2 | -1.3% (inactive) | 16.9% (inactive) | -11.1% (inactive) | 0% (inactive) | -22.4% (active) | 1.8% (inactive) | -13.1% (inactive) | 0.867 (inactive) | 0.915 | 7820 | 9010 | 10 nM (inactive) | – | – | – | – | – | – |
| CC=CC1C(C(=O)OCc2c(F)c(F)c(COC)c(F)c2F)C1(C)C (stereo not drawn) | 2.1% (inactive) | -0.3 | 0.95% (inactive) | – | – | -3.8% (inactive) | – | – | – | – | – | – | – | – | – | – | – | – | – | – |
| CCCCCCCCOC(=O)c1ccccc1C(=O)OCCCCCCCC | 3.1% (inactive) | -1.3 | 0.05% (inactive) | 5.3% (inactive) | – | -0.4% (inactive) | 32% (inactive) | -4.6% (inactive) | 3.6% (inactive) | – | – | – | – | – | – | – | – | – | – | – |
| CCNCC(O)c1cccc(O)c1 (stereo not drawn) | -1.1% (inactive) | 2.2 | 0.6% (inactive) | -11.3% (inactive) | 0.2% (inactive) | -2.7% (inactive) | 1.7% (inactive) | 15.1% (inactive) | -2.7% (inactive) | – | 0.593 | 9690 | 10400 | – | 9.33 (inactive) | 95% (inactive) | 69.4 | 0.936 (inactive) | 0.575 (inactive) | 0.102 |
| COP(=S)(OC)Oc1cc(Cl)c(Cl)cc1Cl | 2.5% (inactive) | -0.1 | 2.1% (inactive) | -23.4% (inactive) | -3.6% (inactive) | 3.7% (inactive) | 9.4% (inactive) | 32% (inactive) | 15.4% (inactive) | – | 3.75 | 12000 | 13300 | – | – | 48.6% (inactive) | 108 | 0.898 (inactive) | – | – |
| CCOP(=S)(OCC)SCSc1ccc(Cl)cc1 | 1.3% (inactive) | -1.3 | -1.15% (inactive) | – | – | -0.9% (inactive) | – | – | – | – | – | – | – | – | – | – | – | – | – | – |
| O=[N+]([O-])C(Br)(CO)CO | 44.8% (active) | 0 | 20.2% (active) | -19.2% (inactive) | 106% (active) | -0.1% (inactive) | 2.9% (inactive) | 88.9% (active) | 52.2% (active) | – | – | – | – | 51 nM (active) | – | – | – | – | – | – |
